For eight compounds, growth results are on record in PubChem BioAssay (NCI).

Assay in all cases: NCI-60 one-dose screen, 48 h (100 = growth as untreated, 0 = no growth, -100 = all killed)
In one assay the test system is HCT-15 colon. As to conditions: 10 µM.
The test system of a further assay is HT29 colon. The following applies: 10 µM.
The next assay concerns SNB-75 CNS. The following applies: 10 µM.
A further assay deals with SNB-19 CNS. As to conditions: 10 µM.
The test system of another assay is U251 CNS. The following applies: 10 µM.
The subject of another assay is PC-3 prostate. The following applies: 10 µM.
The next assay concerns SK-MEL-5 melanoma. As to conditions: 10 µM.
The next assay deals with UACC-62 melanoma. As to conditions: 10 µM unless noted.
The test system of the next assay is LOX IMVI melanoma. The following applies: 10 µM.
For a further assay, the system named is SK-MEL-28 melanoma. The following applies: 10 µM.
Another assay deals with SK-MEL-2 melanoma. The following applies: 10 µM.
In another assay the test system is EKVX NSCLC. The following applies: 10 µM.
For another assay, the system named is SN12C renal. The following applies: 10 µM.
A further assay relates to UO-31 renal. The following applies: 10 µM.
For the next assay, the system named is TK-10 renal. As to conditions: 10 µM unless noted.
A further assay concerns ACHN renal. The following applies: 10 µM.
The next assay relates to CAKI-1 renal. As to conditions: 10 µM.
The subject of a further assay is A498 renal. As to conditions: 10 µM.
A further assay has as its system CCRF-CEM leukemia. As to conditions: 10 µM.
In the next assay the test system is MOLT-4 leukemia. The following applies: 10 µM.

This is part of a sample that, as a whole, favours compounds with a hit. Of some 83,000 tested, about 20% had one in any assay.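 Interpretation: 100, growth as untreated; towards 0, rising growth inhibition; 0, no net growth; 0 to -100, cell death. Compounds scoring below 10 were considered active.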 A number with no mark means an inactive call. Active and inactive are the calls of the source.

In the case of `CN(C)c1ccc(CNC(C(=O)c2ccccc2)c2ccccc2)cc1` (stereo not given), the growth was 96.9% with HCT-15 colon; 82.6% with HT29 colon; 90.4% in the assay on SNB-75 CNS; 107% in the assay with SNB-19 CNS; 94.1% in the assay with U251 CNS; 85.7% in the assay with PC-3 prostate. In addition, the growth was 56.2% in the assay with SK-MEL-5 melanoma; 99.2% in the assay with UACC-62 melanoma; 95.1% in the assay on LOX IMVI melanoma; 94.2% in the assay with SK-MEL-28 melanoma; 74.5% in the assay on SK-MEL-2 melanoma; 101% in the assay with EKVX NSCLC. For the same compound, the growth in the assay with SN12C renal was 115%; in the assay with UO-31 renal, 102%; with TK-10 renal it was 112%; with ACHN renal, 101%; in the assay with CAKI-1 renal it was 102%; in the assay on A498 renal, 8.44% (active). Also, the figures for the growth in the assay on CCRF-CEM leukemia and with MOLT-4 leukemia were 90.9% and 94.9%, respectively.
Consider `CN(C)c1nc2c([nH]1)c(=O)n(C)c(=O)n2C`, for which the growth in the assay on HCT-15 colon was 108%; in the assay on HT29 colon, 102%; in the assay on SNB-75 CNS, 102%; in the assay on SNB-19 CNS, 111%; in the assay with U251 CNS, 93.4%; in the assay with PC-3 prostate it was 91.6%. The growth with SK-MEL-5 melanoma was 101%; in the assay on UACC-62 melanoma it was 105%; in the assay on LOX IMVI melanoma, 98.7%; with SK-MEL-28 melanoma it was 110%; in the assay with SK-MEL-2 melanoma, 98.7%; with EKVX NSCLC, 104%. Besides, the growth in the assay on SN12C renal was 105%; with UO-31 renal, 99.1%; in the assay on TK-10 renal, 107%; in the assay on ACHN renal, 102%; with CAKI-1 renal, 102%; in the assay with A498 renal, 89.6%. The growth in the assay with CCRF-CEM leukemia is 92.5%; in the assay on MOLT-4 leukemia it was 99.6%.
Regarding `O=c1[nH]n(-c2ccccc2)c(=O)cc1Cl`, the growth was 120% in the assay with HCT-15 colon; 110% with HT29 colon; 95.2% in the assay with SNB-75 CNS; 98.9% with SNB-19 CNS; 109% with U251 CNS; 97.3% in the assay with PC-3 prostate. For the same compound, the growth is 102% in the assay with SK-MEL-5 melanoma; 87.3% with UACC-62 melanoma; 96% in the assay with LOX IMVI melanoma; 117% in the assay with SK-MEL-28 melanoma; 104% in the assay with SK-MEL-2 melanoma; 110% with EKVX NSCLC. For the same compound, the growth in the assay on SN12C renal is 93.3%; in the assay on UO-31 renal it was 84.7%; with TK-10 renal, 102%; in the assay on ACHN renal, 98.5%; in the assay on CAKI-1 renal, 121%; in the assay on A498 renal, 108%. In addition, the values for the growth in the assay on CCRF-CEM leukemia and in the assay on MOLT-4 leukemia were 106% and 95.4%, respectively.
For `CC(=O)OC1CC2C(C)(C)OC3CC(=O)OCC32C2CCC3(C)C(=CCC3c3ccoc3)C12C` (stereo not given), the growth in the assay on HCT-15 colon was 108%; in the assay with HT29 colon, 102%; in the assay on SNB-75 CNS, 97%; in the assay with SNB-19 CNS, 101%; with U251 CNS, 107%; in the assay on PC-3 prostate, 105%. Besides, the growth in the assay on SK-MEL-5 melanoma was 92.5%; in the assay on UACC-62 melanoma it was 72.1%; in the assay with LOX IMVI melanoma it was 98.4%; in the assay with SK-MEL-28 melanoma, 86.9%; with SK-MEL-2 melanoma, 99.5%; in the assay with EKVX NSCLC, 102%. In addition, the growth is 105% in the assay on SN12C renal; 86.9% in the assay with UO-31 renal; 107% in the assay on TK-10 renal; 101% with ACHN renal; 98.7% in the assay on CAKI-1 renal; 110% with A498 renal. The growth with CCRF-CEM leukemia is 101%; in the assay on MOLT-4 leukemia, 90.8%.
With `S=c1nn[nH]c2ccccc12`, the growth is 103% in the assay with HCT-15 colon; 112% with HT29 colon; 96.4% with SNB-75 CNS; 95.9% in the assay on SNB-19 CNS; 103% with U251 CNS; 98.1% in the assay on PC-3 prostate. Moreover, the growth in the assay with SK-MEL-5 melanoma was 97.9%; in the assay with UACC-62 melanoma it was 99.2%; in the assay with LOX IMVI melanoma it was 93.6%; in the assay on SK-MEL-28 melanoma, 126%; with SK-MEL-2 melanoma it was 102%; with EKVX NSCLC, 117%. For the same compound, the growth is 93.4% in the assay with SN12C renal; 67.1% with UO-31 renal; 109% with TK-10 renal; 93.2% in the assay on ACHN renal; 98.3% with CAKI-1 renal; 109% in the assay on A498 renal. Moreover, the growth in the assay with CCRF-CEM leukemia is 111%; in the assay with MOLT-4 leukemia it was 108%.
For the compound `CCCCC(CC)COC(C)=O` (stereo not given), the growth in the assay with HCT-15 colon is 109%; in the assay with HT29 colon, 111%; in the assay on SNB-75 CNS, 91.2%; with SNB-19 CNS it was 106%; with U251 CNS, 99.6%; in the assay on PC-3 prostate, 97%. The growth in the assay on SK-MEL-5 melanoma is 105%; in the assay with UACC-62 melanoma, 103%; in the assay with LOX IMVI melanoma it was 97.4%; in the assay with SK-MEL-28 melanoma, 108%; in the assay on SK-MEL-2 melanoma, 106%; in the assay on EKVX NSCLC it was 101%. Moreover, the growth was 101% in the assay with SN12C renal; 88.3% in the assay with UO-31 renal; 102% in the assay on TK-10 renal; 106% in the assay on ACHN renal; 96.9% in the assay on CAKI-1 renal; 86.3% in the assay with A498 renal. Moreover, the figures for the growth in the assay with CCRF-CEM leukemia and with MOLT-4 leukemia were 108% and 105%, respectively.
Turning to `CC(=O)Oc1ccc(Br)cc1C(=O)O`, the growth in the assay on HCT-15 colon is 102%; with HT29 colon, 107%; in the assay on SNB-75 CNS it was 101%; in the assay with SNB-19 CNS it was 95%; with U251 CNS, 105%; in the assay with PC-3 prostate, 92.2%. In addition, the growth in the assay on SK-MEL-5 melanoma was 104%; in the assay with UACC-62 melanoma, 98.6%; with LOX IMVI melanoma it was 94.6%; in the assay on SK-MEL-28 melanoma, 124%; in the assay with SK-MEL-2 melanoma it was 99.8%; with EKVX NSCLC, 104%. For the same compound, the growth in the assay with SN12C renal is 102%; with UO-31 renal it was 81.8%; with TK-10 renal it was 102%; in the assay on ACHN renal, 99.3%; with CAKI-1 renal, 95.8%; in the assay with A498 renal, 131%. Also, the growth in the assay with CCRF-CEM leukemia is 88.7%; with MOLT-4 leukemia, 101%.
As to `O=C(O)C(c1ccccc1)C(O)c1ccccc1` (stereo not given), the growth in the assay with HCT-15 colon was 102%; with HT29 colon, 96.5%; in the assay on SNB-75 CNS, 96.6%; in the assay on SNB-19 CNS, 103%; in the assay on U251 CNS it was 91.9%; in the assay on PC-3 prostate, 92.6%. Also, the growth in the assay with SK-MEL-5 melanoma was 94%; with UACC-62 melanoma it was 93.6%; with LOX IMVI melanoma, 102%; in the assay with SK-MEL-28 melanoma, 103%; in the assay on SK-MEL-2 melanoma, 99.6%; in the assay with EKVX NSCLC it was 108%. For the same compound, the growth in the assay with SN12C renal is 98.2%; in the assay on UO-31 renal, 94.4%; in the assay with TK-10 renal, 108%; with ACHN renal, 96.6%; in the assay with CAKI-1 renal, 100%; with A498 renal, 69.8%. For the same compound, the growth is 99.8% with CCRF-CEM leukemia and 87.5% in the assay with MOLT-4 leukemia.
